Measured values reported in PubChem BioAssay.
Activity calls are given as the source filed them.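 The calls were made as follows, unless noted: active = fluorescence slope after compound addition differing from the mean of all screened samples at 99.7% confidence, in either direction; inactive = the rest.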

What was measured:
[1] = inhibitors of TNFa-induced NFkB p65 translocation, primary screen, imaging, HUVEC, MLSMR starter and 10KST1 sets (AID 438;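 active = inhibition above 20% together with a positive visual image hit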;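 also: compound added about 3h40 before a 20 min TNFalpha stimulation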;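 as to inhibition: signal is the nuclear over cytoplasmic p65 intensity ratio per well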); settings: HUVEC TNFa-induced p65 nuclear translocation; cell count: measured here: nuclei count (cytotoxicity indicator), at 2.08 µM; inhibition: at 2 µM, stronger effect = higher value, 0% TNFa-plus-vehicle, 100% no-TNFa wells
[2] = reduction of polyQ htt aggregates in cells – imaging, exon1htt(103Q)mCFP cells, high-content imaging, primary screen (AID 483;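 active = visual image review flags a hit and inhibition of aggregation exceeds 20%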;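 also: compound exposure lasted 3 days before fixation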;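 as to nuclei count: percent of the per-plate median nuclei count of sample wells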); settings: exon1htt(103Q)mCFP cell line, aggregate imaging, at 2 µM; inhibition of aggregation: stronger effect = higher value; nuclei count: measured here: cell count, toxicity
[3] = endothelial E-selectin expression blockers – imaging, HUVEC, immunofluorescence, MLSMR starter and 10KST1 sets, primary screen (AID 487;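 active = visually confirmed hit in the image check and inhibition above 20%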;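 as to inhibition: signal is fraction of cell area covered by stained E-selectin grains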;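 as to nuclei count: 100% = median nuclei count of all wells on the same plate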); settings: HUVEC TNFalpha-induced E-selectin immunofluorescence imaging, at 2 µM; inhibition: stronger effect = higher value; nuclei count: measured here: cell number, toxicity
[4] = molecular target: Voltage-gated potassium channel subunit beta-2 (Rattus norvegicus) (UniProt P62483); assay: inhibitors of rat Kvbeta2 reductase activity – biochemical, NADPH fluorescence, primary screen (AID 622;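 active = fluorescence slope higher than the sample average by over 3 SD, cut at about -0.22 in these data, passing the limit was not always enough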;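 also: slope of raw intensity against log time taken from 70 to 1610 s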); settings: recombinant KvBeta, 4-cyanobenzaldehyde reduction, at 10 µM, stronger effect = higher value
Voltage-gated potassium channel subunit beta-2 (Rattus norvegicus), sequence (P62483 whole entry, looked up): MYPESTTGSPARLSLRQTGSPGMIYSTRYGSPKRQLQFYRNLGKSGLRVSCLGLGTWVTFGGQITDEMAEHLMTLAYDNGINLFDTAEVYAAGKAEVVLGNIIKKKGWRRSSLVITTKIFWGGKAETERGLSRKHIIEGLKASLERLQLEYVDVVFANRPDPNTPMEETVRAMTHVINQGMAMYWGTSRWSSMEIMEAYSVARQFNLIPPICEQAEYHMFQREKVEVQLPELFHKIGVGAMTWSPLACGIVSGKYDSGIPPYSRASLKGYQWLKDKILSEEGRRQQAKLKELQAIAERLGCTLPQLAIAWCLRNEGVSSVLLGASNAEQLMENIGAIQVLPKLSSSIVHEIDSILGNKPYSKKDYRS

[5] = molecular target: Voltage-gated potassium channel subunit beta-2 (Rattus norvegicus) (UniProt P62483); assay: enhancers of rat Kvbeta2 NADPH turnover – biochemical, NADPH fluorescence, primary screen (AID 623;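 active = NADPH fluorescence slope more negative than the mean of all samples by about 3 SD, 99.7% confidence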;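 also: fluorescence intensity change per second fitted from 20 to 320 s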); settings: Recombinant KvBeta, NADPH fluorescence decrease slope, 10 min; at 10 µM; stronger effect = lower value
[6] = molecular target: Alpha-2C adrenergic receptor (Homo sapiens) (UniProt P18825); assay: compounds altering alpha2C-coupled GIRK flux – cell-based, HEK293 alpha2C/GIRK1/2, thallium flux, primary screen (AID 624); settings: thallium flux BTC fluorescence, at 10 µM, actives lie on both sides;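 also: slope of fluorescence ratio to pre-addition baseline per second over 15 to 24 s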
Alpha-2C adrenergic receptor (Homo sapiens), sequence (P18825 whole entry, looked up): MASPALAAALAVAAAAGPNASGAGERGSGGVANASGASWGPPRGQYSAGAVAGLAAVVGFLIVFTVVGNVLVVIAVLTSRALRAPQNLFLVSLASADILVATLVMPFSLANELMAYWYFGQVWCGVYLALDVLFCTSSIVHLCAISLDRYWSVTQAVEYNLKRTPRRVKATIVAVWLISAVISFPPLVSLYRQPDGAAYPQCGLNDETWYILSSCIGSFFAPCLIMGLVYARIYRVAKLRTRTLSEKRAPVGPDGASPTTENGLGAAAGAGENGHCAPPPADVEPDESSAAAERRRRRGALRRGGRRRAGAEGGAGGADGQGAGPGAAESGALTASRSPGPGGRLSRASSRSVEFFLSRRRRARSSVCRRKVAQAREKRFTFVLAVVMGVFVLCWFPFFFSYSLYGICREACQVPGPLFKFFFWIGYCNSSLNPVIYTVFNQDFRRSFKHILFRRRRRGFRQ

[7] = blockers of RIG-like receptor reporter activation – cell-based, Sendai virus stimulus, luciferase, 10K MLSCN set, TLR/RLR signaling modifier project, primary screen (AID 602276;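 active = inhibition at or above 50% at 10 µM; inactive = inhibition below 50%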;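 also: firefly luciferase from ISG56 promoter only with Renilla not read in this screen; 0% = Sendai virus plus DMSO and 100% = medium plus DMSO without virus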); settings: HEK293 RL24 IRF3 luciferase reporter, at 10 µM, stronger effect = higher value
[8] = TLR3 IRF3 reporter activation blockers – cell-based, poly I:C stimulus, luciferase, 10K MLSCN set, primary screen (AID 602277;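 active = inhibition of the reporter signal at or above 50%; inactive = inhibition below 50%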); settings: HEK293-TLR3 RL24 IRF3 luciferase reporter, at 10 µM, stronger effect = higher value

Row | SMILES | cell count [1] | inhibition [1] | inhibition of aggregation [2] | nuclei count [2] | inhibition [3] | nuclei count [3] | fluorescence slope [4] | NADPH fluorescence slope [5] | slope [6] | inhibition [7] | inhibition [8]
1 | O=S(=O)(c1ccc2c(c1)OCCO2)N1CCN(Cc2ccc3c(c2)OCO3)CC1 | 632 | 1.9% (inactive) | 0.7% (inactive) | 100% | -24.5% (inactive) | 113% | -0.345 (inactive) | -5.1e-05 (inactive) | 0.00449 (inactive) | 9.49% (inactive) | 25.6% (inactive)
2 | COC(=O)c1sccc1NC(=O)c1csc(C)c1 | 406 | -5.4% (inactive) | 0.6% (inactive) | 88% | -42.1% (inactive) | 123% | -0.384 (inactive) | -0.000107 (inactive) | 0.00657 (inactive) | 18.7% (inactive) | 36.8% (inactive)
3 | CC1=C(C(=O)OC2CCCCC2)C(c2ccc(C)o2)C2=C(CC(C)(C)CC2=O)N1 (centres undefined) | 493 | -2.4% (inactive) | 3.3% (inactive) | 122% | -13.3% (inactive) | 112% | -0.25 (inactive) | -1.1e-05 (inactive) | 0.0052 (inactive) | 7.33% (inactive) | 29.1% (inactive)
4 | Cc1nnc(C)c2c(C)n(Cc3ccc4c(c3)OCO4)c(C)c12 | 679 | 6.2% (inactive) | 4.3% (inactive) | 74.3% | -8.3% (inactive) | 95.8% | -0.517 (inactive) | 4.5e-06 (inactive) | 0.0037 (inactive) | -9.5% (inactive) | -7.65% (inactive)
5 | CC(C)COc1ccc(C2NC(=O)NC2=O)cc1 (centres undefined) | 718 | -10.2% (inactive) | -12.5% (inactive) | 117% | 74.1% (inactive) | 91.5% | -0.452 (inactive) | -2.2e-05 (inactive) | 0.00367 (inactive) | 1.04% (inactive) | 19.9% (inactive)
6 | Cc1ccc2[nH]c(=O)c3cc(C(=O)NCCN4CCN(C)CC4)sc3c2c1 | 526 | -0.5% (inactive) | 2.4% (inactive) | 60% | -14.1% (inactive) | 116% | -0.229 (active) | -4.2e-06 (inactive) | 0.00573 (inactive) | 10.4% (inactive) | 90.4% (active)
7 | CCOC(=O)C1=C(C)N(C)C(=O)NC1c1cccc(O)c1 (centres undefined) | 421 | 6.4% (inactive) | -6.7% (inactive) | 99.3% | -43.5% (inactive) | 124% | -0.259 (inactive) | -1.3e-05 (inactive) | 0.00604 (inactive) | 9.66% (inactive) | 17.5% (inactive)
8 | CCOc1ccc(N2CC(C(=O)NCCc3ccc(OC)c(OC)c3)CC2=O)cc1 (centres undefined) | 458 | -3.8% (inactive) | -9.6% (inactive) | 112% | -59.3% (inactive) | 163% | -0.456 (inactive) | -3.5e-05 (inactive) | 0.00548 (inactive) | 20.4% (inactive) | 25.1% (inactive)
9 | CCOC(=O)N1CCC(NC(=O)c2cc3c(=O)n(C)c4ccccc4c3n2C)CC1 | 701 | -2.8% (inactive) | 4.2% (inactive) | 140% | -50.1% (inactive) | 112% | -0.416 (inactive) | -6.5e-05 (inactive) | 0.00503 (inactive) | 4.95% (inactive) | 28.7% (inactive)
10 | CCN(CC(=O)NC1CCS(=O)(=O)C1)C(=O)C(c1ccccc1)c1ccccc1 (centres undefined) | 887 | 3.8% (inactive) | -12.1% (inactive) | 105% | -74.7% (inactive) | 130% | -0.261 (inactive) | -5e-05 (inactive) | 0.00562 (inactive) | 6.14% (inactive) | 5.12% (inactive)
11 | O=C(NCC1CCCO1)c1cccc(N2CCCC2=O)c1 (centres undefined) | 458 | -18.6% (inactive) | -1.3% (inactive) | 88.8% | -32.7% (inactive) | 115% | -0.376 (inactive) | 2.3e-06 (inactive) | 0.0057 (inactive) | 10.8% (inactive) | 4.03% (inactive)
12 | CC(C)(C)C(=O)NC1CCN(C(=O)N2CCCC2)CC1 | 685 | -6.3% (inactive) | -5.3% (inactive) | 107% | -36.6% (inactive) | 118% | -0.311 (inactive) | -3.2e-05 (inactive) | 0.00525 (inactive) | 12.1% (inactive) | 20.9% (inactive)
13 | COc1cccc(OCC(=O)Nc2ccccc2C(N)=O)c1 | 681 | 0.4% (inactive) | 9.9% (inactive) | 104% | -73.4% (inactive) | 110% | -0.517 (inactive) | 1.4e-05 (inactive) | 0.00589 (inactive) | -50.2% (inactive) | -121% (inactive)
14 | CCn1c(C)c(CCC(=O)O)c(=O)n2nc(-c3ccccc3OC)cc12 | 400 | 7.4% (inactive) | 0% (inactive) | 103% | -121% (inactive) | 108% | -0.548 (inactive) | -1.2e-05 (inactive) | 0.00427 (inactive) | -9.14% (inactive) | 2.68% (inactive)
